The record followed here is PubChem BioAssay (Tox21).

Structures are written as SMILES. Records with an inconclusive call do not appear. Unmarked numbers belong to inactive results. Active and inactive are the calls of the source. Unless noted, calls follow the shape of the full dose curve.
% is scaled to controls: 0 for no effect and ±100 for the full control effect.

Sequence of Thyrotropin receptor (Homo sapiens) (P16473 whole entry, looked up): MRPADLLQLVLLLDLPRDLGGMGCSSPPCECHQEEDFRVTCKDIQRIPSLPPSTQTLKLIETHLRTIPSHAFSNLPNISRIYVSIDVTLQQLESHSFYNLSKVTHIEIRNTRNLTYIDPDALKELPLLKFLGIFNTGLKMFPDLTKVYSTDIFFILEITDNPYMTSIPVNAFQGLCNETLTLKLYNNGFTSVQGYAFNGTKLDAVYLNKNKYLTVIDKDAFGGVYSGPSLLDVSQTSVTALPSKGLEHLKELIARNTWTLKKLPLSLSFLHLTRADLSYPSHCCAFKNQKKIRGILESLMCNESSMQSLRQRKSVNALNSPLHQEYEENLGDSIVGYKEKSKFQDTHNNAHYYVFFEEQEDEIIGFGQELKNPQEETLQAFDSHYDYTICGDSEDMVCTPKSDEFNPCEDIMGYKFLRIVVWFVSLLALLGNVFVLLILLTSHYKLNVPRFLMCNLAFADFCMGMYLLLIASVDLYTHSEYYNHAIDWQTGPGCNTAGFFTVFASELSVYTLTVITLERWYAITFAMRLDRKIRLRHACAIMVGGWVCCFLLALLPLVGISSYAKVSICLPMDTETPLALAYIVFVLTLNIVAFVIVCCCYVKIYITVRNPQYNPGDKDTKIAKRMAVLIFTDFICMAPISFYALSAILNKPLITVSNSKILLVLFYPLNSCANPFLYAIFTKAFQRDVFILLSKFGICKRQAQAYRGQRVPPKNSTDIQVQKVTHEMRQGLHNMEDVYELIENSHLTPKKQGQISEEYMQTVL

Tested on in the first assay: not listed separately
Kind of assay: qHTS assay to identify small molecule antagonists of the estrogen related receptor signaling pathway with the pleiotropic PPARgamma coactivator (PGC) from Tox21 10K library (AID 1224841; call rule not given here; also: actives are mostly falling curves and most rising ones were filed inactive; nearly all actives have a fitted effect of over 50% in size; also: potency is read from the fitted curve at half-maximal effect). To be noted: PGC/ERR reporter cell line, ONE-Glo luciferase, 18 h; series mostly up to 92.4 µM; activity, negative = inhibition: at the top concentration. The procedure, abridged:
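In the PGC/ERR line, DMSO solutions of test chemicals are pin-delivered to 2,000 cells/well six hours after dispensing. Following eighteen hours' incubation, One-Glo reagent is added and luminescence recorded.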
`CCC1(CO)COCOC1`: the “activity, negative = inhibition” value was 13.6%.
Regarding `O=[N+]([O-])c1cc(C2CCCCC2)c(O)c([N+](=O)[O-])c1`, the Potency is 4.84 µM (active).
`CN1CCCC(n2nc(Cc3ccc(Cl)cc3)c3ccccc3c2=O)CC1` (stereo not drawn): the “activity, negative = inhibition” value is -5.01% [at 42.5 µM].
As for `C(=C\c1ccccc1)/c1ccccc1`, the “activity, negative = inhibition” value was 180%.
Same read-out and setting: the result for `Oc1c(I)cc(I)c2cccnc12` reads 182% [at 42.5 µM]; that for `CCOC(=O)c1ccc(I)cc1`, 405%.
`Cc1cc(O)ccc1O`: the “activity, negative = inhibition” value was -106%.
On the same count and under the same terms, the result for `O=C1c2ccccc2C(=O)c2c(O)c(O)cc(O)c21` reads -30.8%; that for `CCOC(=O)/C=C/C(=O)OCC`, 7.53%; that for `CCCCCCCC/C=C\CCCCCCCCO`, 2.3%.
Same read-out and setting: for `O=C1Cc2cc(Cl)ccc2N1` the value was -9.02% [at 42.5 µM]; for `O=c1[nH]c2ccc(Cl)cc2o1`, 2.02%; for `CCC(C)COC(C)=O` (stereo not drawn), 2.1%.
On the same count and under the same terms, for `C=C(C)[C@@H]1CCC2=CCC[C@@H](C)[C@]2(C)C1` the value was 6.59%.
Turning to `CC1CC(OC(=O)C(O)c2ccccc2)CC(C)(C)N1C` (stereo not drawn), the “activity, negative = inhibition” value is 5.97% [at 42.5 µM].
Take `OCCN1CCN(CCCN2c3ccccc3Sc3ccc(Cl)cc32)CC1`: the “activity, negative = inhibition” value is 149% [at 42.5 µM].
In the case of `CCCCCC[C@@H](O)C/C=C\CCCCCCCC(=O)OCC(O)CO` (stereo partly drawn), the “activity, negative = inhibition” value is 2.28%.

Tested on in another assay: not listed separately
Description: qHTS assay to identify small molecule agonists of the estrogen related receptor signaling pathway with the pleiotropic PPARgamma coactivator (PGC) from Tox21 10K library (AID 1224842; active = well fitted activation curve with a large enough effect in the repeat runs; also: nearly all actives have a fitted effect of over 15% in size; also: potency is read from the fitted curve at half-maximal effect). To be noted: PGC/ERR reporter cell line, luciferase ONE-Glo, 18 h; series mostly up to 92.4 µM; activation: at the top concentration. The gist of the method:
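PGC/ERR reporter cell line, 2,000 cells per well, incubated 6 h at 37 C before 23 nL compound in DMSO was added. After 18 h at 37 C, One-Glo luminescence read following 30 min at room temperature.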
On to `CCC1(CO)COCOC1`, for which the “activation” value is 4.2%.
On to `O=[N+]([O-])c1cc(C2CCCCC2)c(O)c([N+](=O)[O-])c1`, for which the “activation” value was -23.4%.
Turning to `CN1CCCC(n2nc(Cc3ccc(Cl)cc3)c3ccccc3c2=O)CC1` (stereo not drawn), the “activation” value was -1.24% [at 42.5 µM].
With `CCOC(=O)c1ccc(I)cc1`, the Potency is 4.9 µM (active).
For the compound `Cc1cc(O)ccc1O`, the “activation” value was -35.7%.
In the case of `c1csc(SSc2cccs2)c1`, the “activation” value is -12.5%.
Turning to `O=C1c2ccccc2C(=O)c2c(O)c(O)cc(O)c21`, the “activation” value is -9.52%.
Regarding `CCOC(=O)/C=C/C(=O)OCC`, the “activation” value is 2.17%.
On the same count and under the same terms, the result for `CCCCCCCC/C=C\CCCCCCCCO` reads 1.07%; that for `O=C1Cc2cc(Cl)ccc2N1`, -2.11% [at 42.5 µM].
The same measure, in the same setting: the result for `CC(=O)OCCN(CCOC(C)=O)c1ccc(N=Nc2ccc([N+](=O)[O-])cc2C#N)cc1` reads -10.6%.
For `O=c1[nH]c2ccc(Cl)cc2o1`, the “activation” value is 0.624%.
On the same count and under the same terms, the result for `CCC(C)COC(C)=O` (stereo not drawn) reads -0.602%.
For the compound `C=C(C)[C@@H]1CCC2=CCC[C@@H](C)[C@]2(C)C1`, the “activation” value was 2.04%.
In the case of `C[C@@H]1CN(CCCn2c3ccccc3c3ccccc32)C[C@H](C)N1`, the “activation” value is -35.6% [at 42.5 µM].
In the case of `CC1CC(OC(=O)C(O)c2ccccc2)CC(C)(C)N1C` (stereo not drawn), the “activation” value is 1.89% [at 42.5 µM].
Consider `CCCCCC[C@@H](O)C/C=C\CCCCCCCC(=O)OCC(O)CO` (stereo partly drawn), for which the “activation” value was 0.703%.

Another assay concerns the target Thyrotropin receptor (Homo sapiens) (UniProt P16473). Description: qHTS assay to identify small molecule agonists of the thyroid stimulating hormone receptor (TSHR) signaling pathway (AID 1224843). Also: nearly all actives have a fitted effect of over 45% in size. To be noted: TSHR-HEK293 cells, cAMP HTRF, agonist mode, 30 min; series mostly up to 92.4 µM; activation: at the top concentration. The gist of the method: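 HEK293/TSHR, 800 cells/well; cpd 30 min RT; add cAMP-d2 + anti-cAMP-cryptate, 1 h RT; fluorescence read on plate reader. 15-pt titration, n=3.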
In general terms: qHTS replaces the single test concentration by a dilution series.
For `Oc1cccc(Nc2ccccc2)c1`, the “activation” value was -14.4%.
On the same count and under the same terms, the result for `CCC1(CO)COCOC1` reads 15%.
As to `CCCCOc1ccc(OCCCN2CCOCC2)cc1`, the “activation” value was -1.93% [at 42.5 µM].
Turning to `O=[N+]([O-])c1cc(C2CCCCC2)c(O)c([N+](=O)[O-])c1`, the “activation” value was -3.63%.
Turning to `C(=C\c1ccccc1)/c1ccccc1`, the “activation” value was -9.83%.
With `Oc1c(I)cc(I)c2cccnc12`, the “activation” value was 2.24% [at 42.5 µM].
Same read-out and setting: the result for `c1csc(SSc2cccs2)c1` reads 17.1%.
The same measure, in the same setting: the result for `O=C1c2ccccc2C(=O)c2c(O)c(O)cc(O)c21` reads -1.18%; that for `CCCCCCCC/C=C\CCCCCCCCO`, -1.33%.
For the compound `O=C1Cc2cc(Cl)ccc2N1`, the “activation” value was 7.12% [at 42.5 µM].
For `C=C1CCC2CC1C2(C)C` (stereo not drawn), the “activation” value was 9.09%.
The same measure, in the same setting: for `O=c1[nH]c2ccc(Cl)cc2o1` the value was 0.409%.
The same measure, in the same setting: the result for `CCC(C)COC(C)=O` (stereo not drawn) reads -19.4%.
The same measure, in the same setting: the result for `C[C@]1(Cn2ccnn2)[C@H](C(=O)O)N2C(=O)C[C@H]2S1(=O)=O` reads -4.11% [at 42.5 µM].
For the compound `CC1CC(OC(=O)C(O)c2ccccc2)CC(C)(C)N1C` (stereo not drawn), the “activation” value is -3.34% [at 42.5 µM].
For `OCCN1CCN(CCCN2c3ccccc3Sc3ccc(Cl)cc32)CC1`, the “activation” value was -2.31% [at 42.5 µM].

Tested on in another assay: not listed separately
Description: qHTS assay to identify small molecule agonists of the hypoxia (HIF-1) signaling pathway - cell viability counter screen (AID 1224844). Also: nearly all actives have a fitted effect of over 50% in size. Also: potency is read from the fitted curve at half-maximal effect. The conditions noted are these: HRE-bla ME-180 viability, CellTiter-Glo luminescence, 17 h; series mostly up to 76.8 µM; activity change, negative = cytotoxicity: at the top concentration. The gist of the method:
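Same wells as the HIF-1 reporter screen; ME-180 cells carrying HRE-bla, 17 hr treatment at 37C; CellTiter-Glo luminescence read after 30 min at room temperature.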
Take `Oc1cccc(Nc2ccccc2)c1`: the “activity change, negative = cytotoxicity” value was 5.63%.
Still for that read-out and setting: for `Cc1cc2c(OCC(CNC(C)(C)C)OC(=O)c3ccccc3)cccc2[nH]1` (stereo not drawn) the value was -1.23% [at 35.3 µM].
`CCC1(CO)COCOC1`: the “activity change, negative = cytotoxicity” value is 4.31%.
In the case of `CC(C)(C)C(=O)C(=O)O`, the “activity change, negative = cytotoxicity” value was -26.7%.
The same measure, in the same setting: for `CCCCOc1ccc(OCCCN2CCOCC2)cc1` the value was 10.6% [at 35.3 µM].
Take `CN1CCCC(n2nc(Cc3ccc(Cl)cc3)c3ccccc3c2=O)CC1` (stereo not drawn): the Potency was 21.3 µM (active).
As for `C(=C\c1ccccc1)/c1ccccc1`, the “activity change, negative = cytotoxicity” value is -25.4%.
On the same count and under the same terms, the result for `O=C1NCCN1CCO` reads 3.77%; that for `CCCCCCCCOc1ccc(C(=O)O)cc1`, -22.7%.
Still for that read-out and setting: for `Oc1c(I)cc(I)c2cccnc12` the value was 3.26% [at 35.3 µM].
On the same count and under the same terms, for `O=C1c2ccccc2C(=O)c2c(O)c(O)cc(O)c21` the value was 12.4%; for `CCOC(=O)/C=C/C(=O)OCC`, 8.58%; for `CCCCCCCC/C=C\CCCCCCCCO`, 10.1%.
Consider `O=C1Cc2cc(Cl)ccc2N1`, for which the “activity change, negative = cytotoxicity” value is 0.0266% [at 35.3 µM].
Turning to `Nc1nnc(-c2ccc([N+](=O)[O-])o2)o1`, the “activity change, negative = cytotoxicity” value is 13.1%.
Same read-out and setting: the result for `C=C1CCC2CC1C2(C)C` (stereo not drawn) reads -0.646%.
Still for that read-out and setting: the result for `O=C(O)c1cccc(-c2noc(-c3ccccc3F)n2)c1` reads -23.4% [at 35.3 µM]; that for `CC(=O)OCCN(CCOC(C)=O)c1ccc(N=Nc2ccc([N+](=O)[O-])cc2C#N)cc1`, 7.85%; that for `O=c1[nH]c2ccc(Cl)cc2o1`, -9.12%.
As for `CCc1ccccc1`, the “activity change, negative = cytotoxicity” value was 8.08%.
`CCC(C)COC(C)=O` (stereo not drawn): the “activity change, negative = cytotoxicity” value was 1.45%.
On the same count and under the same terms, for `C=C(C)[C@@H]1CCC2=CCC[C@@H](C)[C@]2(C)C1` the value was -2.62%; for `O=C(Cn1ccnc1[N+](=O)[O-])NCCO`, 4.13% [at 35.3 µM].
For `C[C@@H]1CN(CCCn2c3ccccc3c3ccccc32)C[C@H](C)N1`, the Potency was 21.3 µM (active).
For the compound `C[C@]1(Cn2ccnn2)[C@H](C(=O)O)N2C(=O)C[C@H]2S1(=O)=O`, the “activity change, negative = cytotoxicity” value was 0.788% [at 35.3 µM].
Take `O=C(/C=C/c1ccccc1)OCCc1ccccc1`: the “activity change, negative = cytotoxicity” value was -0.795%.
On the same count and under the same terms, for `CCCCN1CCCC1C(=O)Nc1c(C)cc(C)cc1C` (stereo not drawn) the value was 2.31% [at 35.3 µM]; for `Cc1ccc(C(C)(C)O)cc1`, 3.01%.
The same measure, in the same setting: the result for `CCCCN(CCCC)C(C(N)=O)c1ccc(OC)cc1` (stereo not drawn) reads 0.0657% [at 35.3 µM].
For `CCCCN(CCN(CCCC)C(=O)N1CCOCC1)C(=O)N1CCOCC1`, the “activity change, negative = cytotoxicity” value is 17.2% [at 35.3 µM].
For `CC1CC(OC(=O)C(O)c2ccccc2)CC(C)(C)N1C` (stereo not drawn), the “activity change, negative = cytotoxicity” value is 0.291% [at 35.3 µM].
With `OCCN1CCN(CCCN2c3ccccc3Sc3ccc(Cl)cc32)CC1`, the Potency was 15.1 µM (active).
As to `CCCCCC[C@@H](O)C/C=C\CCCCCCCC(=O)OCC(O)CO` (stereo partly drawn), the “activity change, negative = cytotoxicity” value is -13%.
